# In all, about 140,000 compounds went through this assay and about 840 (0.6%) were called active. The entries come from a sample that favours actives as a whole. Values without a mark were called inactive.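 How the source made its calls: active means viability gain under doxorubicin at or above a set limit, the compound median plus 3 SD (cut at about 4.7% in these data); inactive means the rest.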
# Assay: H69AR viability gain despite doxorubicin, primary screen, MRP-1 activator project, H69AR cells, CellTiter-Glo (AID 799);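 further: MRP-1 overexpressing cells given doxorubicin 25 µM after compound pretreatment; 18-22 h compound pretreatment then 72 h with doxorubicin before readout; 0% = doxorubicin-only wells and 100% = vehicle-treated cells without doxorubicin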
# Details: viability rescue, at 10 µM, stronger effect = higher value
row,Compound,viability increase
1,COc1ccc(CC(=O)Nc2ccc(C(=O)NC(C)(C)C)cc2)cc1,0.14%
2,Cn1cc(C(=O)NCc2ccccc2F)cn1,-0.72%
3,Cc1ccc(Oc2cc(NC(=O)CCCn3nc(C)c([N+](=O)[O-])c3C)cc([N+](=O)[O-])c2)cc1,-2.6%
4,Cc1ccc(S(=O)(=O)N(Cc2ccc(Cl)cc2)c2ccccc2C(=O)NCc2cccnc2)cc1,-2.38%
5,Cc1ccc(C2=N/C(=C\c3ccc(OS(=O)(=O)c4ccc(C)cc4)cc3)C(=O)O2)cc1,-1.26%
6,Cc1c(Cl)cccc1NC(=O)CC1SC(=NCC2CCCO2)NC1=O (stereo unspecified),2.61%
7,CCC1(C)Cc2c(sc3[nH]c(=S)n(Cc4ccccc4)c(=O)c23)CO1 (stereo unspecified),-3.87%
8,Cc1cc(/C=C2/NC(=O)NC2=O)c(C)n1-c1cccnc1,-1.48%
9,O=C(NCc1ccco1)C1CCCN(S(=O)(=O)c2ccccc2)C1 (stereo unspecified),0.35%
10,Cc1ccc(-n2[nH]c(C)c(/C=N/NC(=O)c3cccc([N+](=O)[O-])c3)c2=O)cc1C,-4.06%
11,Cn1ncc(Br)c1C(=O)NCc1cccs1,-2.03%
12,CCn1c(NC(=O)c2nn(C)cc2Br)nc2ccccc21,-2.46%
13,O=C(CSCc1ccc(Cl)cc1)N1CCN(Cc2ccc3c(c2)OCO3)CC1,5.45% (active)
14,CCN(C(=O)CSc1ncn[nH]1)c1cccc2ccccc12,1.04%
15,CC(C)(C)NC(=O)c1cccc(NC(=O)Cc2ccc(Br)cc2)c1,5.31% (active)
16,O=C(NCc1ccccc1Cl)C1CCC(CNc2c(N3CCCCC3)c(=O)c2=O)CC1 (stereo unspecified),-1.61%
17,O=C(/C=C/c1ccccc1)Nc1nnc(SCC(=O)c2ccc3ccccc3c2)s1,-5.32%
18,COc1ccc(OCC(O)CNC(=O)Nc2ccc(Cl)cc2)cc1 (stereo unspecified),2.65%
19,Cc1ccccc1NC(=O)CSC1=NCCN1,5.48% (active)
20,O=C(Nc1ccn(Cc2ccccc2F)n1)c1ccc(COc2ccc(Cl)cc2Cl)o1,10.6% (active)
21,COc1cc(C2C(N3C(=O)c4ccccc4C3=O)C(=O)N2c2ccc(C)c(C)c2)cc(OC)c1OC (stereo unspecified),-3.6%
22,COc1cccc(/C(C)=N/Nc2ncc(Cl)cc2Cl)c1,-1%
23,Cc1noc(/C=C/N(C)C)c1S(=O)(=O)N1CCCC(C(=O)NCc2ccco2)C1 (stereo unspecified),8.37% (active)
24,Cc1ccc(C(=O)COC(=O)CCCC(=O)NC2CCCCC2)cc1[N+](=O)[O-],-1.8%
25,CCc1nccn1S(=O)(=O)c1cccc([N+](=O)[O-])c1,1.01%
26,COc1ccc(-n2ncc3c(N4CCc5ccccc54)ncnc32)cc1,-1.22%

# Reference: PubChem BioAssay AID799 (SRMLSC, 2007)
